Compound activity from PubChem.
ELG1 genotox: genotoxicity induction in ELG1-luciferase HEK293T cells; HEK293T ELG1-luciferase reporter, luminescence, 16 h; Potency, µM (doses to about 46 µM), without a hit: at the top dose activity change, positive = activation, usual class: activators; actives 1.3% (n = 330,000); note: % of control where 0% means no effect; nearly all actives have a fitted effect of over 60% in size
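Genotoxic stress is detected as increased luminescence from luciferase-tagged ELG1 in HEK293T cells, measured with ONE-Glo after a 16 hr treatment at 37 °C.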
KinaseGlo FLuc: Kinase-Glo luciferase inhibition (counter-screen); Q27757; Kinase-Glo luciferase, ATP luminescence, 8 min; Potency, µM (top dose mostly 38.3 µM), inactives show at the highest dose activity change, negative = inhibition, usual class: inhibitors; actives 0.28% (n = 200,000); note: % is set by controls: 0 for no effect and ±100 for the full control effect; nearly all actives have a fitted effect of over 60% in size
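Light output from Kinase-Glo luciferase with luciferin and 10 uM ATP in 50 mM imidazole pH 7.2, KCl, MgCl2, Tween 20, BSA; compound pin-delivered, 8-min ambient incubation, then luminescence read.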
FLuc counter: firefly luciferase modulation, counter-screen for miR-21 project; P08659; purified FLuc, Km substrates, luminescence inhibition; Potency, µM (highest dose often 57.5 µM), inactives show at the highest dose activity change, negative = inhibition, usual class: inhibitors; actives 6.9% (n = 360,000);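 note: plate controls were vehicle for no effect and reference inhibitor for full effect; nearly all actives have a fitted effect of over 55% in size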
Target sequence (P08659 whole entry, looked up): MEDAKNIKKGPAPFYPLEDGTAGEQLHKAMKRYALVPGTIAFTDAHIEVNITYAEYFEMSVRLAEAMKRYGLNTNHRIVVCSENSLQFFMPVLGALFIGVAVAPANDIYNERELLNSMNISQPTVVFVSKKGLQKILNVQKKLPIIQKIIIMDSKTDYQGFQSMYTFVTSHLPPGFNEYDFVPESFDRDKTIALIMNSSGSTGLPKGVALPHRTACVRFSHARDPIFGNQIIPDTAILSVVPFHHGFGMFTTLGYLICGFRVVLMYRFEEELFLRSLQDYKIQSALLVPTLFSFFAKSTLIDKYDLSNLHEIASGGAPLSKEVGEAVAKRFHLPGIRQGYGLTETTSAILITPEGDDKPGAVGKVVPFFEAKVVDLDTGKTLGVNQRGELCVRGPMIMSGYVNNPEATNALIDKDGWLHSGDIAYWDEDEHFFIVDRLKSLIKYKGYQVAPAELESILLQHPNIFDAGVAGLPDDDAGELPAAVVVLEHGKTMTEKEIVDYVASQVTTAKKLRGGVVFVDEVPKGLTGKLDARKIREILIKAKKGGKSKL
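Purified P. pyralis luciferase, 10 nM final, with Km-level 10 uM D-luciferin and 10 uM ATP in 50 mM Tris acetate pH 7.5, 10 mM Mg acetate, 0.01% Tween-20, 0.05% BSA; 6-point qHTS titration about 60 µM downward; luminescence read.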
NPC1 prom act: activates the NPC1 promoter. Huh7 NPC1 promoter luciferase reporter, 24 h. actives 2.4% (n = 320,000). Potency, µM (series often up to 9.22 µM), without a hit: at the highest dose activation, most hits filed as activators; note: % of control where 0% means no effect; nearly all actives have a fitted effect of over 60% in size
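Stable NPC1-promoter luciferase Huh7 line; cpd (DMSO) 24 h, 37 °C, 5% CO2; Amplite luciferase reagent 10 min RT; luminescence readout. qHTS format.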
SMN2 splice up: enhancers of SMN2 splice variant expression. AID 1458. HEK293 SMN2-luciferase splicing reporter, luminescence, 30-36 h. actives 2.8% (n = 210,000). Potency, µM (highest dose often 46.1 µM), for the others: top-dose activity change, positive = activation, hits mostly activators; note: % of control where 0% means no effect; nearly all actives have a fitted effect of over 55% in size
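HEK293 cells carry an SMN2 minigene-luciferase reporter in which exon 7 inclusion puts luciferase in frame. Cells were seeded at 2000 cells/well, attached for 10-12 hours, then exposed to compounds for 30-36 hours at 37C before ONE-Glo luminescence.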
Rab9 promoter act: activators of Rab9 promoter | Huh7 Rab9 promoter-luciferase reporter, luminescence, 24 h | Potency, µM (titrated, usually from 9.22 µM), for the others: at the highest dose activation, negative = inhibition, actives largely listed as activators | actives 2.8% (n = 320,000); note: % of control where 0% means no effect; nearly all actives have a fitted effect of over 60% in size
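Promoter activation is measured as luciferase luminescence in Huh7 cells stably transfected with a Rab9 promoter–luciferase construct, following 24 h compound exposure at 37 °C and 10 min reagent incubation at ambient temperature.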
The depositor's hits bear a star; [ ] = remark or other dose. Only some compounds are listed: those with a hit (about 7.4% of all), similar ones and a draw of the others. Calls come from the whole dose curve; as a rule, active = well fitted curve in the direction sought with a large enough effect; inconclusive = small, poorly fitted or top-dose-only effect, or another doubt; inactive = no such curve, though single readings can be large; an effect the other way counts as inactive or inconclusive. Potency is the fitted concentration of half-maximal effect.

Results for O=C(NCCc1ccccc1)c1ccc2nc(-c3ccco3)c(-c3ccco3)nc2c1 ?
ELG1 genotox: -4%; KinaseGlo FLuc: -2%; FLuc counter: 21µM*; NPC1 prom act: 0%; SMN2 splice up: -2%; Rab9 promoter act: 7%

What do the screens show for `CCOc1ccc(C(=O)Cc2ccc3oc(C(=O)O)cc3c2)c(O)c1`?
ELG1 genotox: -4%; KinaseGlo FLuc: 3%; FLuc counter: inconclusive; NPC1 prom act: 3%; SMN2 splice up: -4%; Rab9 promoter act: -2%

Results for CCOC(=O)c1snc(C(=O)NC2CCCCC2)c1N ?
ELG1 genotox: 8.2µM*; KinaseGlo FLuc: 0%; FLuc counter: 13µM*; NPC1 prom act: inconclusive; Rab9 promoter act: 3.5µM*

Results for COc1ccc(CCNC(=O)CCS(=O)(=O)c2cc3c(cc2Cl)NC(=O)CO3)cc1OC ?
FLuc counter: -7%

How did Cc1cc(OCC(=O)Nc2cccc(S(=O)(=O)NC3=NCCCCC3)c2)ccc1Cl do in these assays?
ELG1 genotox: -5%; KinaseGlo FLuc: 0%; FLuc counter: 17µM*; NPC1 prom act: 0%; SMN2 splice up: -14%; Rab9 promoter act: 0%

How did Nc1cc([N+](=O)[O-])ccc1C(=O)O do in these assays?
SMN2 splice up: -6%

Results for O=C(O)c1cccc(OCc2ccccc2Cl)c1 ?
ELG1 genotox: 4%; KinaseGlo FLuc: 2%; FLuc counter: 9.5µM*; NPC1 prom act: inconclusive; Rab9 promoter act: inconclusive

How did COC(=O)c1cc2oc3ccccc3c2n1Cc1nc(-c2ccccc2Cl)oc1C do in these assays?
FLuc counter: -4%; SMN2 splice up: 1%

How did Cc1cc(C(=O)CSc2n[nH]c(-c3ccccc3F)n2)c(C)n1Cc1cccs1 do in these assays?
ELG1 genotox: -5%; KinaseGlo FLuc: 21%; FLuc counter: 17µM*; NPC1 prom act: 0%; SMN2 splice up: -8%; Rab9 promoter act: -5%

Results for O=C(O)CCCN1C(=O)/C(=C/c2ccc(-c3nc4ccccc4s3)o2)SC1=S ?
ELG1 genotox: 14%; KinaseGlo FLuc: 1%; FLuc counter: -6%; NPC1 prom act: 10%; SMN2 splice up: 18µM*; Rab9 promoter act: -1%

How did Cc1ccc(S(=O)(=O)Nc2cccc(-c3ccc(N4CCCCCC4)nn3)c2)cc1C do in these assays?
ELG1 genotox: inconclusive; FLuc counter: 6µM*; NPC1 prom act: inconclusive; Rab9 promoter act: 3.2µM*

What do the screens show for `Cc1ccc(-n2cc(CNCCn3nc(C)cc3C)c(-c3ccc(F)cc3)n2)cc1`?
ELG1 genotox: -6%; KinaseGlo FLuc: -1%; FLuc counter: 27µM*; NPC1 prom act: -7%; Rab9 promoter act: -12%

What do the screens show for `c1ccc(CCCc2nc(-c3cccnc3)no2)cc1`?
ELG1 genotox: 7%; FLuc counter: inconclusive; NPC1 prom act: 22%; Rab9 promoter act: 29%

What do the screens show for `O=C1CCS/C(=N\N=C\c2ccc(Cl)cc2Cl)N1`?
ELG1 genotox: inconclusive; FLuc counter: 19µM*; NPC1 prom act: inconclusive; Rab9 promoter act: inconclusive

Results for CC(=O)Nc1ccc(NC(=O)c2ccc(NS(=O)(=O)c3cccc4cccnc34)cc2)cc1 ?
ELG1 genotox: 1%; FLuc counter: 2%; NPC1 prom act: -2%; Rab9 promoter act: 2%

Results for CC(C)(C)C(=O)Nc1sc(-c2ccccc2)cc1C(=O)O ?
ELG1 genotox: 15%; FLuc counter: 11µM*; NPC1 prom act: 4.5µM*; Rab9 promoter act: 3.2µM*

How did COc1ccc2oc(C(=O)N3CCCc4ccccc43)c(C)c2c1 do in these assays?
ELG1 genotox: 16%; FLuc counter: 19µM*; NPC1 prom act: inconclusive; Rab9 promoter act: inconclusive

How did COc1cccc(/C=C/c2nc(C#N)c(NC3CCCCC3)o2)c1 do in these assays?
FLuc counter: inconclusive; SMN2 splice up: -14%

Results for COc1ccc(CNC(=O)c2csc(Cc3ccccc3)n2)cc1 ?
ELG1 genotox: 7%; KinaseGlo FLuc: 6%; FLuc counter: 19µM*; NPC1 prom act: 4%; SMN2 splice up: inconclusive; Rab9 promoter act: 19%

How did CCOc1ccc(/C=N/O)cc1 do in these assays?
ELG1 genotox: inconclusive; KinaseGlo FLuc: -7%; FLuc counter: -17%; NPC1 prom act: 7%; SMN2 splice up: 18%; Rab9 promoter act: 9%

Results for CCc1ccc(CNc2ccc3c(c2)ncn3C(C)(C)C)cc1 ?
ELG1 genotox: inconclusive; FLuc counter: 6µM*; NPC1 prom act: 3.2µM*; SMN2 splice up: 16µM*; Rab9 promoter act: 4µM*

Results for COc1ccc2nc(NC(=O)c3ccc(F)cc3)sc2c1 ?
ELG1 genotox: inconclusive; FLuc counter: 0.85µM*; NPC1 prom act: 2.5µM*; Rab9 promoter act: 1.4µM*

Results for CCN(Cc1ccccc1)C(=O)Cn1c(=O)n(-c2ccc(C)c(C)c2)c(=O)c2c(C)c(C)sc21 ?
FLuc counter: -12%; SMN2 splice up: 0%

What do the screens show for `CCOc1ccc(CCNC(=O)c2cc3c(=O)n(C)c4ccccc4c3n2C)cc1OCC`?
FLuc counter: -8%; SMN2 splice up: 2%

What do the screens show for `CC(=O)O[C@H]1CC[C@@]2(C)C(=CC[C@@H]3[C@H]4CC[C@@H]([C@H](C)C(=O)O)[C@]4(C)CC[C@H]32)C1`?
KinaseGlo FLuc: 2%[7.66 µM]; SMN2 splice up: 2%[9.22 µM]

Results for Cc1ccc(C)n1-c1ccc(C(=O)Nc2ccccc2)cc1 ?
ELG1 genotox: inconclusive; KinaseGlo FLuc: -8%; FLuc counter: 9.5µM*; NPC1 prom act: 28%; SMN2 splice up: 13µM*; Rab9 promoter act: inconclusive

Results for CCC(=O)N1c2ccc(S(=O)(=O)CCC(=O)N3CCN(c4ccc(F)cc4)CC3)cc2CC1C (stereo unspecified) ?
FLuc counter: 2%; SMN2 splice up: 2%

Results for Nc1ccc(-c2ncc(-c3ccccc3)o2)cc1 ?
ELG1 genotox: inconclusive; FLuc counter: 1.5µM*; NPC1 prom act: -17%; Rab9 promoter act: -33%

What do the screens show for `O=C(O)c1ccccc1COc1ccccc1Cl`?
ELG1 genotox: 12%; KinaseGlo FLuc: -2%; FLuc counter: 15µM*; NPC1 prom act: 4%; SMN2 splice up: 26%; Rab9 promoter act: 0%
